From PubChem BioAssay
DT40 TDP1 CPT = DT40-hTDP1 cell growth loss with CPT. chicken DT40 Tdp1-/-;hTDP1 cells + 20 nM CPT, ATP luminescence, 48 h. 420,000 compounds, 12% hits. Potency, µM (highest dose often 46.2 µM), without a hit: top-dose activity change, negative = growth inhibition, hits mostly inhibitors. AID 686979; further: potency means the concentration at half of the fitted maximal effect; nearly all actives have a fitted effect of over 55% in size
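Chicken DT40 Tdp1-/- cells stably complemented with human TDP1 were seeded at 400 cells/well in medium containing 20 nM camptothecin, exposed to pin-transferred compounds, and grown at 37 °C for at least 48 hr. Viability was read as ATP luminescence.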
ALOX12 inh = inhibitors of human 12S-lipoxygenase ALOX12; P18054; purified 12hLO, xylenol orange hydroperoxide absorbance; Potency, µM (series often up to 108 µM), for the others: top-dose activity change, negative = inhibition, hits mostly inhibitors; 580,000 compounds, 1.1% hits; AID 1671190; further: potency means the concentration at half of the fitted maximal effect
Target sequence (P18054 whole entry, looked up): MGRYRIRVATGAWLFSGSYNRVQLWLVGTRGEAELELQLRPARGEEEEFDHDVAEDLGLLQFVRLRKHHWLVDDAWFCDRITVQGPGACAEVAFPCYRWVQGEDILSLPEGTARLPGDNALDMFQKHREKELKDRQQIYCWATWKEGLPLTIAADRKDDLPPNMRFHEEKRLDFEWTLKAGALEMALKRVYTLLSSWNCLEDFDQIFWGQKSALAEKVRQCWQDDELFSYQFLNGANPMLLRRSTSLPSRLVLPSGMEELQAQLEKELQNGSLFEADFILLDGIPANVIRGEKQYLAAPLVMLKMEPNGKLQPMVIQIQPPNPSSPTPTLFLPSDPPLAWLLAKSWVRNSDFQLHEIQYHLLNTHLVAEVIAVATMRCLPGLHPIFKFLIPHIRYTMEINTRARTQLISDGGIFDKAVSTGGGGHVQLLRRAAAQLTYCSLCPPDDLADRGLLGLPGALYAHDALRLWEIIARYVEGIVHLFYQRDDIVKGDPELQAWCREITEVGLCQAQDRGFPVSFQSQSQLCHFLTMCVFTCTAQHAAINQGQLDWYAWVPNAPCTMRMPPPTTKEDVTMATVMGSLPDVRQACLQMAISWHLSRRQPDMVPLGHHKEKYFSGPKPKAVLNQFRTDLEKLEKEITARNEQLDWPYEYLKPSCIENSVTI
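Hydroperoxide product was detected by ferrous iron/xylenol orange as the 573 to 405 nm absorbance ratio. Arachidonic acid at 40 uM (final) was turned over for 30 min at room temperature by 150 nM human 12hLO, pH 7.0 Hepes buffer, after 15 min compound preincubation.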
HT1080 IDH1KD tx = toxicity to HT-1080 IDH1 knockdown cells (counter line); HT-1080 IDH1 knockdown viability, ATP luminescence, 48 h; Potency, µM (series often up to 46.1 µM), without a hit: at the top dose activity, negative = toxicity, hits mostly cytotoxic; 360,000 compounds, 2% hits; AID 686971;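 further: potency means the concentration at half of the fitted maximal effect; 0% = DMSO wells and -100% = cell-free medium wells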
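HT-1080-IDH1KD cells (IDH1 knocked down), 750/well in RPMI with 5% FBS, treated with compound 48 h at 37 degrees C. Viability by CellTiter-Glo luminescence, normalised to DMSO and no-cell wells; concentration-response curves classed.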
DT40 TDP1 no CPT = qHTS for Inhibitors of human tyrosyl-DNA phosphodiesterase 1 (TDP1): qHTS in cells in absence of CPT | Potency, µM (series often up to 46.2 µM), inactives show at the top dose activity change, negative = growth inhibition, hits mostly inhibitors | 420,000 compounds, 15% hits | DT40 Tdp1-/- hTDP1 cells, no CPT, ATP luminescence, 48 h; further: potency means the concentration at half of the fitted maximal effect; nearly all actives have a fitted effect of over 55% in size
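Camptothecin absent (DMSO only). Human TDP1-complemented DT40 knockout cells, 400 cells/well, 37 °C for minimum 48 hr; ATP measured via CellTiter-Glo, 30 min dark incubation, luminescence.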
IL-1B inflam inh = inflammasome signaling inhibition, IL-1 beta readout; AID 743279; activity change, % at 57.5 µM; THP-1 LPS/ATP IL-1B secretion, AlphaLISA, 16 h; active compounds read low; 360,000 compounds, 4.7% hits; in the data active means activity change below about -50%; inconclusive means mostly about -30% to -49%
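THP-1 cells pretreated 1 hr with compounds (up to 57.5 uM final), then stimulated with LPS (250 ng/mL final) plus ATP (1.25 mM final); secreted IL-1B measured by AlphaLISA after 16 hr, decreased signal indicating inhibition.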
HT1080-NT tox = kills 2HG-producing HT-1080-NT fibrosarcoma cells; 360,000 compounds, 1.6% hits; Potency, µM (top dose mostly 46.1 µM), inactives show at the highest dose activity, negative = less viability, usual class: cytotoxic; HT-1080-NT fibrosarcoma viability, CellTiter-Glo ATP luminescence, 48 h;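 further: NT is the 2HG producing partner of a matched IDH1 knockdown line; potency means the concentration at half of the fitted maximal effect; 0% = DMSO-treated cells and -100% = media-only wells without cells; nearly all actives have a fitted effect of over 55% in size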
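Viability by CellTiter-Glo luminescence after 48 h compound exposure at 37C of HT-1080-NT cells (750/well, RPMI, 5% FBS). % activity scaled between DMSO wells and medium-only wells, then curve-fitted and categorized by curve class.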
Starred values were filed as active, the others as inactive; [ ] = another dose, or the depositor's remark. The full list was thinned out, with hits kept by preference. Unless noted, the call rests on the fitted dose curve; in most records, active means well fitted curve in the direction sought with a large enough effect; inconclusive means small, poorly fitted or top-dose-only effect, or another doubt; inactive means no such curve, though single readings can be large; an effect the other way counts as inactive or inconclusive. Unless noted, on the % scale 0 is the no-effect control and ±100 the full control effect.

`O=C1NCCCc2[nH]c(-c3cnn(-c4ccc(F)cc4)c3)nc21` gave ALOX12 inh 53.4%.
Screening O=C(CCc1nc2ccccc2c(=O)[nH]1)N1CCCc2ccccc21 returned DT40 TDP1 CPT inconclusive, ALOX12 inh -22.2%, HT1080 IDH1KD tx -15.8%, DT40 TDP1 no CPT 8.2µM*, IL-1B inflam inh 52.8 and HT1080-NT tox -20.2%.
For CCOc1ccc(Sc2cc(C(=O)NCc3ccc(F)cc3)c3ccccc3n2)cc1 the results were DT40 TDP1 CPT -26.9%, ALOX12 inh -13.0% and DT40 TDP1 no CPT inconclusive.
O=C(c1ccc(Cl)s1)N1CCN(S(=O)(=O)c2ccc(Cl)cc2)CC1 was read as DT40 TDP1 CPT inconclusive, ALOX12 inh inconclusive, HT1080 IDH1KD tx -1.0%, DT40 TDP1 no CPT inconclusive, IL-1B inflam inh -9.5 and HT1080-NT tox -2.7%.
NC(=O)c1ncn([C@@H]2O[C@H](C(=O)N3CCN(Cc4ccccn4)CC3)[C@@H](O)[C@H]2O)n1 was read as ALOX12 inh 0.9%.
`CCc1cc(Nc2nccc(-c3c(-c4ccc(OC)c(C(=O)Nc5c(F)cccc5F)c4)nc4ccccn34)n2)c(OC)cc1N1CCC(N2CCN(S(C)(=O)=O)CC2)CC1` gave ALOX12 inh 33.4%[57.4 µM].
For CCOC(=O)COc1ccc(S(=O)(=O)Nc2cccc(SC)c2)cc1 the results were DT40 TDP1 CPT inconclusive, ALOX12 inh 10.8%, HT1080 IDH1KD tx inconclusive, DT40 TDP1 no CPT -18.2%, IL-1B inflam inh -9.3 and HT1080-NT tox 10µM*.
For NC(=O)c1ccc(N2CCN(c3ncc(C(F)(F)F)cc3Cl)CC2)cc1 the results were DT40 TDP1 CPT -1.9%, ALOX12 inh 1.3%, HT1080 IDH1KD tx 7.2%, DT40 TDP1 no CPT 13.5%, IL-1B inflam inh -24.9 and HT1080-NT tox 1.8%.
COc1cccc(Sc2cc(N3CCOCC3)nc(-c3ccccc3)n2)c1 was read as DT40 TDP1 CPT inconclusive, ALOX12 inh 89.7%, HT1080 IDH1KD tx -9.6%, DT40 TDP1 no CPT -32.1%, IL-1B inflam inh -12.6 and HT1080-NT tox -2.1%.
COc1ccccc1Cc1c(-c2ccc(F)cc2)nc2c(C)cc(Br)cn12 was read as DT40 TDP1 CPT inconclusive, ALOX12 inh inconclusive, HT1080 IDH1KD tx inconclusive, DT40 TDP1 no CPT inconclusive, IL-1B inflam inh 1.4 and HT1080-NT tox inconclusive.
`CCC(CC)C(=O)N(C)c1c(C)nc2c(OCc3ccc(Cl)cc3)cccn12` gave DT40 TDP1 CPT 8.2µM*, ALOX12 inh inconclusive, HT1080 IDH1KD tx inconclusive, DT40 TDP1 no CPT inconclusive, IL-1B inflam inh 10.6 and HT1080-NT tox inconclusive.
COc1cccc(CNc2nc3cc(-c4cccc(Cl)c4)sc3c(=O)n2C)c1 was read as DT40 TDP1 CPT -28.9%, ALOX12 inh -19.8%, HT1080 IDH1KD tx 4.7%, DT40 TDP1 no CPT -12.5%, IL-1B inflam inh 30.4 and HT1080-NT tox -3.0%.
Screening CC(=O)N1CCN(C(=O)C[C@@H]2CCNC[C@@H]2Cc2cc(CSc3ccccc3)on2)CC1 returned ALOX12 inh 70.6%.
For N#Cc1ccc(CN2CC(Oc3ccc(F)c(F)c3)C2)cc1 the results were ALOX12 inh -3.0%[12.5 µM].
Screening CN(Cc1ccccc1)C(=O)CSc1c2c(nc3ccc(Cl)cc13)CCCC2 returned DT40 TDP1 CPT inconclusive, ALOX12 inh -20.2% and DT40 TDP1 no CPT 16.4µM*.
COc1ccc(C(=O)NC(c2ccc(OC)c(OC)c2)c2cc(Cl)c3cccnc3c2O)cc1 (stereo not given) was read as DT40 TDP1 CPT 5.01µM* and DT40 TDP1 no CPT 5.62µM*.
`COC(=O)[C@@]12CCCN1[C@H](c1ccc(-c3ccc(OC)cc3)c(OC)c1)[C@@H]1C(=O)N(C)C(=O)[C@@H]12` gave DT40 TDP1 CPT 4.11µM*, ALOX12 inh -20.9%, HT1080 IDH1KD tx 2.7%, DT40 TDP1 no CPT 4.11µM*, IL-1B inflam inh 18.8 and HT1080-NT tox 4.8%.
Screening COc1cc2cc(C#N)c(SCC(=O)N3CCOCC3)nc2cc1OC returned DT40 TDP1 CPT -6.2%, ALOX12 inh -17.5%, HT1080 IDH1KD tx 11.9%, DT40 TDP1 no CPT -36.5%, IL-1B inflam inh -11.2 and HT1080-NT tox 12.8%.
For Cc1ccc(N(C)C(=O)Cn2ncc3c([nH]c4ccccc43)c2=O)cc1C the results were DT40 TDP1 CPT 11.6µM*, ALOX12 inh -23.1% and DT40 TDP1 no CPT inconclusive.
For CCOC(=O)[C@@H]1[C@H]2COc3ccc(Br)cc3[C@@H]2N2C(=O)N(c3ccc(F)cc3)C(=O)[C@@]12C the results were DT40 TDP1 CPT inconclusive, ALOX12 inh -2.0%, HT1080 IDH1KD tx 2.6%, DT40 TDP1 no CPT inconclusive, IL-1B inflam inh 11.9 and HT1080-NT tox -6.9%.
Screening NS(=O)(=O)c1ccc(CCNC(=O)c2ccc([N+](=O)[O-])s2)cc1 returned DT40 TDP1 CPT 16.4µM*, ALOX12 inh -14.9%, HT1080 IDH1KD tx -18.9%, DT40 TDP1 no CPT inconclusive, IL-1B inflam inh 25.0 and HT1080-NT tox inconclusive.
For CCCCC(=O)Nc1ccc(Cl)c2ncccc12 the results were ALOX12 inh -39.3%.
For CC1CCc2c(sc3nc(C(C)(C)C)nc(N4CCN(C(=O)CCl)CC4)c23)C1 (stereo not given) the results were DT40 TDP1 CPT 1.84µM*, ALOX12 inh inconclusive, HT1080 IDH1KD tx 4.61µM*, DT40 TDP1 no CPT 2.59µM*, IL-1B inflam inh -95.4* and HT1080-NT tox 11.6µM*.
For CSc1nc(-c2ccc(Cl)cc2)c(C#N)c(N2CCN(C)CC2)n1 the results were ALOX12 inh -28.7%.
Cc1cc(C)c2nc(N3CCC(C(=O)N4CCN(c5ncccn5)CC4)CC3)sc2c1 was read as DT40 TDP1 CPT 16.4µM*, ALOX12 inh 5.4%, HT1080 IDH1KD tx 0.7%[9.24 µM], DT40 TDP1 no CPT inconclusive, IL-1B inflam inh -78.3* and HT1080-NT tox -19.7%.
`Cc1ccc2[nH]c(C)cc(=S)c2c1` gave DT40 TDP1 CPT 13µM*, ALOX12 inh -21.3%, HT1080 IDH1KD tx 23.1µM*, DT40 TDP1 no CPT 16.4µM*, IL-1B inflam inh -69.2* and HT1080-NT tox inconclusive.
